From PubChem BioAssay AID492947 (National Center for Advancing Translational Sciences (NCATS), 2010)
Hit rate of the full screen: of about 330,000 compounds, about 80 (0.02%) were called active. Calls follow the shape of the dose curve; as a rule, active = well fitted activation curve with a large enough effect; inconclusive = small, poorly fitted or top-dose-only effect; inactive = flat fitted curve, though single readings scatter. The list comes from a sample in which actives are over-represented; it also holds similar structures and randomly drawn compounds.

target: Beta-2 adrenergic receptor (Homo sapiens) (UniProt P07550); experiment: qHTS assay of beta-arrestin-biased ligands of beta2-adrenergic receptor; conditions: beta-arrestin recruitment to beta2AR, cell-based reporter; series mostly up to 46.1 µM; activation: at the top concentration; also: nearly all actives have a fitted effect of over 65% in size;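 as to activation: 0% = DMSO controls and full agonism = EC100 isoproterenol or metaproterenol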
Sequence (P07550 whole entry, looked up): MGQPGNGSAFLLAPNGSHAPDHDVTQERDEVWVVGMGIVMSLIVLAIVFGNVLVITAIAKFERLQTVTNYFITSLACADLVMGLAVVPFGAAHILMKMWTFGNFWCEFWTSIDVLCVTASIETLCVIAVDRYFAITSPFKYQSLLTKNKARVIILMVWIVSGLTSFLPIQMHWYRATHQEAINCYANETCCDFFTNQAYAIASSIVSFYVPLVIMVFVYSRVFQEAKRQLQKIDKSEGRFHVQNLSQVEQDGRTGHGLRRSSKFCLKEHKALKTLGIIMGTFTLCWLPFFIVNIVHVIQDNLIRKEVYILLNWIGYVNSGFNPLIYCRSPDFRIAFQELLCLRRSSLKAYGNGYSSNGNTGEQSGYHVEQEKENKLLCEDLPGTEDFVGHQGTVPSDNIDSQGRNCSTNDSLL
From the text: NIH Molecular Libraries Probe Production Network [MLPCN]
NIH Chemical Genomics Center [NCGC]
PI: Bryan Roth and Bob Lefkowitz
The concept of biased agonism is an emerging concept of molecular pharmacology which proposes that seven transmembrane receptors (7TMRs) or G protein-coupled receptors (GPCRs), exist in multiple signaling conformations and complexes and that ligands (either agonists or antagonists) can induce signaling biased responses for distinct signal transduction cascades.
Furthermore, accumulating evidence over the last decade has drawn attention to a novel function of beta-arrestins as signal transducers that scaffold various signaling molecules upon activation of 7TMRs. […] This beta-arrestin-biased signaling presumably leads to distinct physiological outcomes from those by G protein activation.
Additionally, the active receptor conformations which […] on this beta-arrestin signaling are likely different from those activating G protein signaling
The goal of this screening project will be to discover and optimize novel beta-arrestin-biased ligands for beta2-AR signaling. A luminescent cell-based assay for beta2-AR-mediated agonism, known as the Tango assay, has been validated in which ligand binding of a recombinant beta2-AR and subsequent recruitment of a recombinant beta-arrestin lead to the release of the transcriptional activator tTA, which upregulates transcription of a tTA-responsive luciferase gene. […] Compounds were screened as a concentration-titration series that ranged from 46 microM to 0.6 nM.
NCGC Assay Protocol Summary:
Tango cells were dispensed into white, solid, tissue-culture-treated 1536-well plates at 1500 cells/well in DMEM, containing 1% fetal bovine serum (FBS). Then, 23 nL of compounds or DMSO were delivered to each well using a pin tool. Plates were incubated at 37 degrees C, 5% CO2 for 18 hr. Then 2.5 uL luminescent substrate mix (in-house prepared: 150 mM Tris-Cl, pH 7.6, 3 mM MgCl2, 1% Triton X-100, 5 mM DTT, 0.5 mM CoA, 0.15 mM ATP, 0.44 mM D-luciferin, final concentrations) was added to each well. Plates were then incubated for 15 minutes at room temperature, and subsequently measured on a ViewLux plate reader for luminescent signal using a clear filter with a 10 second exposure and 2x binning. The %Activity was determined from the corrected luminescence values.
Concentration-response curves were fitted to the signals arising from the resulting luminescence. The concentration-effect curves were then classified based on curve quality (r2), response magnitude and degree of measured activity, and compounds were subsequently categorized based on their curve class.
Keywords: biased agonism, beta2-AR, beta-arrestin, GPCR, 7TMR, Tango, luminescence, MLSMR, MLPCN, NIH Roadmap, qHTS, NCGC
Potency is read from the fitted curve at half-maximal effect.

activation, inactive:
CN(C(=O)CSc1nnc(-c2ccc(C(C)(C)C)cc2)n1C)C1CCS(=O)(=O)C1 (stereo unspecified) -0.268%
CC1CC(c2ccccc2)n2nc(NC(=O)c3cccs3)nc2N1 (stereo unspecified) -0.19%
CC(C)[C@H](NC(=O)c1ccc(F)cc1)C(=O)OCC(=O)NC(=O)c1cccn1C -0.698%
Cc1ccc(/C=N/NC(=O)CN2CCN(Cc3ccccc3)CC2)s1 5.3%
CC(C)CC[n+]1ccn(C2=C([O-])c3ccccc3C(=O)/C2=N\S(=O)(=O)c2ccccc2)c1 -0.852%
CC(C)(C)CC(C)(C)NCC(O)COCCOc1ccc(Br)cc1 (stereo unspecified) -1.41%
Cc1ccc(C(=O)N2CC(=O)Nc3ccc(F)cc3C2c2ccc(F)cc2)cc1 (stereo unspecified) 0.502%
CC1(C)O[C@H]2CC(=O)OCC23[C@H]2CC[C@@]4(C)[C@H](c5ccoc5)OC(=O)[C@H]5O[C@]54[C@]2(C)C(=O)C[C@@H]13 (stereo partly specified) -0.047%
O=C(COc1ccc(Cl)cc1)NCc1nnc(SCC(=O)NCC2CCCO2)o1 (stereo unspecified) 0.293%
Cc1ccc(NC(=O)CN(C)C(=O)COC(=O)c2nccnc2N)cc1 -0.155%
CC1CN(CCCOc2ccccc2-c2ccccc2)CC(C)O1 (stereo unspecified) -0.144%
O=C(Cn1nnc2ccccc2c1=O)Nc1cc(C(F)(F)F)ccc1N1CCOCC1 -0.629%
CNc1nccc(-c2ccc(Cl)cc2)c1C#N -0.419%
CC(C)C(c1nnnn1C(C)(C)C)N1CCN(Cc2cccnc2)CC1 (stereo unspecified) 0.227%
O=C(Nc1c(-c2ccccc2)nc2c(Br)cc(Br)cn12)c1ccco1 -0.134%
COc1ccc(N=Nc2c(-c3ccc(OC)cc3)[nH]oc2=O)cc1 0.159%
COc1cc(NC(=O)c2ccc(-c3csc(C)n3)cc2)c(OC)cc1Cl -0.0491%
CN(CC(=O)Nc1ccc(F)c(F)c1F)C(=O)Cn1cnc2c1c(=O)n(C)c(=O)n2C -0.0001%
CC1Cc2ccccc2N1C(=O)Cn1cnc2ccccc2c1=O (stereo unspecified) -1.41%
CCN(Cc1ccccc1)C(=O)CSc1nc(C)cc2c1C(=O)OC2 0.268%
CCN(CC)Cc1csc2ccc(Br)cc12 0.52%
CCN(CC(=O)Nc1ccccc1C(F)(F)F)C(=O)CSCc1c(C)noc1C 0.203%
COc1ccc(Cn2c(-c3ccc(Cl)cc3)c[n+]3ccccc23)cc1 -0.0012%
CC1CCN(c2oc(-c3ccccc3F)nc2C#N)CC1 -0.667%
FC(F)(F)c1cc(C(F)(F)F)c2ccc(N3CCN(c4ccccc4)CC3)nc2n1 0.785%
CCOC(=O)N1CCC(NC(=O)CCc2cn(C)c3ccccc23)CC1 -0.0838%
[O-][N+]12CCCCC1CCCC2CO (stereo unspecified) -1.12%
O=C(CSc1ccc(-c2ccc(-n3cccn3)cc2)nn1)Nc1ccc([N+](=O)[O-])cc1 -0.051%
CCOC(=O)c1sc(N)c(C#N)c1COC(=O)C1=COCCO1 -0.132%
COc1ccc(NC(=O)Cn2c(-c3ccc(OC)cc3)cn(-c3ccc(C)cc3)c2=O)cc1 3%
CCOc1ccc2c(c1)c(=O)c(S(=O)(=O)c1ccc(C)cc1)cn2CC -0.562%
CC1CCCC(NC(=O)c2cc(-c3ccncc3)nc3ccccc23)C1C (stereo unspecified) -0.497%
C=CCNC(=S)N/N=C/c1ccc(OCc2ccccc2)cc1 0.0669%
Cc1cc(NC(=O)CSc2nccn2-c2ccc([N+](=O)[O-])cc2)no1 -0.528%
COC(=O)C1(C)NC(c2ccc(C)cc2)C2C(=O)N(c3ccc(F)cc3)C(=O)C21 (stereo unspecified) -0.0353%
CCC(C)NC(=O)c1nn(C)c(=O)c2ccccc12 (stereo unspecified) 0.002%
COc1ccc(C(=O)N(CCN2CCOCC2)CC(=O)NC2CCCC2)cc1OC -0.299%
C=CCn1c(SCC(=O)NC23CC4CC(CC(C4)C2)C3)nc(O)cc1=O -0.0159%
CC(=O)N/C(=C\c1ccccc1)C(=O)OC(C)C(=O)N(C)c1ccccc1 (stereo unspecified) -0.203%
O=C(c1cc2ccccc2o1)N1CCN(c2cccc(C(F)(F)F)c2)CC1 -0.96%
COc1ccc2ccccc2c1CNCc1ccccn1 0.39%
COc1ccccc1OCc1ccc(C(=O)NC(C)c2ccccc2)o1 (stereo unspecified) -0.353%
COc1ccc(CNS(=O)(=O)c2cc3c4c(c2)CCN4C(=O)CC3)cc1 0.0665%
CC(=O)c1cccc(NC(=O)CN2C(=O)c3cccnc3Oc3ccc(Cl)cc32)c1 -0.648%
CCOC(=O)C1CCN(C(=O)COC(=O)C2CCN(S(=O)(=O)c3ccc4c(c3)OCCO4)CC2)CC1 -0.237%
Cc1ccc(SCC(=O)NNC(=O)c2ccc(S(C)(=O)=O)cc2)cc1 -1.22%
Cc1ccccc1NC(=O)C(C)OC(=O)CCC(=O)N(CC(C)C)c1c(N)n(CC(C)C)c(=O)[nH]c1=O (stereo unspecified) -0.281%
COc1ccccc1CNS(=O)(=O)CC12CCC(CC1=O)C2(C)C (stereo unspecified) 0.226%
COc1ccc([N+](=O)[O-])cc1NC(=O)C(C)OC(=O)C1c2ccccc2Oc2ccccc21 (stereo unspecified) -0.921%
Cc1ccc(C(C(=O)NCC2CCCO2)N(C(=O)c2snc(C(N)=O)c2N)c2ccc(C(C)C)cc2)o1 (stereo unspecified) 0.458%

Potency, active:
C=CCNC(=S)N/N=C/c1ccc(C)s1 5.62 µM
